Screening data from PubChem.
An excerpt weighted towards active compounds, which were near 5.2% of everything screened.
NR3A LBD binder: NR3A (human) ligand-binding domain modulation | NR3A LBD differential scanning fluorimetry, Tm shift; 0% = protein alone, 100% = glycine-bound protein | Tm shift relative to glycine control, % at 25 µM | 340,000 compounds, 2.5% hits;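 active = melting temperature shift of at least 10% of the positive control shift, at one fixed dose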
Vif imaging: inhibitors of HIV Vif | AID 602346 | HEK293T cells, Vif self-association by quenched fluorescence, imaging, 24 h | 340,000 compounds, 0.35% hits | inhibition, % at 7.49 µM; in the data active = inhibition above about 50%, passing the limit was not always enough; inconclusive = no clear call, values can overlap the other calls; inactive = below about 31%
NadD block: inhibitors of Staphylococcus aureus NadD; inhibition, % at 20 µM; AID 602399; 360,000 compounds, 0.78% hits; purified NadD enzyme, colorimetric absorbance read-out; in the data active = inhibition above about 26%
esBAF inh: inhibitors of esBAF chromatin remodeling in mouse ES cells. Bmi1-luciferase knock-in reporter, 24 h; 100% = twice the neutral-well signal. AID 602393. 350,000 compounds, 2% hits. reporter increase, % at 12.5 µM; in the data active = activation above about 40%; inconclusive = no clear call, values can overlap the other calls;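 also: 0% = median of the plate's neutral control wells and 100% = double that signal; a rise in the Bmi1 reporter signal indicates esBAF inhibition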
SMARCA2 act: activators of SMARCA2 function | activation, % at 9.1 µM | AID 652017 | MG213 cells, MMTV-luciferase reporter, dexamethasone, overnight | 370,000 compounds, 1% hits; in the data active = activation above about 7.8%;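 also: 0% = vehicle wells and 100% = reference activator wells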
SKN-1 block: C. elegans SKN-1 inhibition; C. elegans VP596 Pgst-4::GFP/RFP ratio, acrylamide-induced, 24 h; inhibition, % at 21.8 µM; 360,000 compounds, 0.49% hits; AID 624304;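 active = interference check ratio from 0.5 to 1.5 plus GFP to RFP signal ratio inhibition reaching or exceeding a fixed threshold, cut at about 30% in these data, passing the limit was not always enough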
* = called active by the depositor; ? = inconclusive; / = no result given.

SMILES	NR3A LBD binder	Vif imaging	NadD block	esBAF inh	SMARCA2 act	SKN-1 block
CNC[C@H]1Oc2ccc(NC(=O)C3CC3)cc2C(=O)N([C@@H](C)CO)C[C@H]1C	/	/	/	-4.9	/	/
O=C1c2ccccc2C(=O)C1c1ccc(O)cc1	2.7	-9.9	-0.8	59.2*	5.0	-6.1
N#Cc1ccccc1NC(=O)Nc1cccc(Cl)c1	-0.4	-5.3	-4.7	/	1.8	40.7*
COc1cccc(CNC(=O)CCC2CCCN(C(=O)c3cc4ccccc4o3)C2)c1 (stereo unspecified)	-0.7	-3.4	-8.9	61.5*	5.1	-8.4
COc1cc(OC)cc(-c2noc(-c3csc([C@H]4C[C@H](O)[C@@H](CO)O4)n3)n2)c1	/	-5.5	-5.1	70.7*	6.0	7.3
CCOC(=O)c1c(-c2cccs2)csc1NC(=O)CN1CC(C)OC(C)C1 (stereo unspecified)	1.0	/	1.5	/	-1.1	36.7*
COc1ccc(OC)c(NC(=O)c2cc(-c3ccc(C)cc3O)n[nH]2)c1	27.7*	13.0	13.4	17.3	-2.2	-6.8
NS(=O)(=O)c1ccc(Nc2nc3ccccc3nc2NS(=O)(=O)c2cccc([N+](=O)[O-])c2)cc1	32.0*	0.1	4.1	/	-0.5	-1.1
CCc1ccc(C(=O)N/N=C/c2cccc3ccccc23)nc1	11.5*	4.5	-3.0	/	6.3	-2.2
Clc1nc2ccccc2cc1-c1nnn(-c2ccccc2Br)n1	-2.7	-2.7	-1.6	41.2*	4.1	26.5
Cc1ccc(/C=C2\SC(=S)N(CCC(=O)NNC(=O)c3ccc(O)cc3)C2=O)cc1	22.9*	-2.1	44.5*	6.1	-2.5	-3.6
Cc1cc(O)c(C=O)c2c1C(=O)Oc1c(CO)c(O)c3c(c1O2)C(O)OC3=O (stereo unspecified)	0.8	1.6	33.5*	-6.7	/	6.4
COc1cccc(-c2cc(C(F)(F)F)nc(-n3cncn3)n2)c1	-2.3	2.3	-2.7	-8.5	2.4	15.1
Cc1cccc(-c2cc(=O)c(C(=O)O)cn2-c2ccc(F)cc2F)c1	12.9*	-8.0	3.6	0.0	2.0	13.2
CCCCNC(=O)c1nnn(-c2ccccc2)c1N	-0.6	0.0	0.3	43.2*	3.3	-2.4
C[C@H]1CN([C@@H](C)CO)C(=O)c2ccccc2-c2ccccc2CO[C@@H]1CN(C)Cc1ccc(C(=O)O)cc1	/	/	/	-4.0	/	/
C[C@H](CO)N1C[C@H](C)[C@@H](CN(C)S(=O)(=O)c2ccc(F)cc2)Oc2ncc(-c3ccncc3)cc2C1=O	/	/	/	-4.8	/	/
O=C(Nc1ccc2oc(=O)ccc2c1)c1ccc2ccccc2c1	34.2*	-7.2	-3.4	/	1.7	3.3
O=C(Nc1cccnc1)c1sc(Nc2ccccc2)nc1-c1ccccc1	27.1*	-1.4	2.2	/	-1.1	8.6
O=C(Nc1ccc(F)cc1)c1ccccc1NC(=O)C1CC=CCC1C(=O)O (stereo unspecified)	-1.3	-3.2	3.4	6.9	0.4	-5.3
Cc1ccc(NS(=O)(=O)c2c(C(=O)N3CCOCC3)c(C)n(C)c2C)cc1	-2.6	6.3	-0.5	-3.2	-3.0	-8.2
CCN(CC)S(=O)(=O)c1ccc(O)c(NC(=O)c2cc(-c3cc(OC)c(OC)c(OC)c3)nc3ccccc23)c1	17.0*	-21.1	0.0	-3.1	/	11.3
CN(C)CC(=O)N[C@@H]1C=C[C@@H](CC(=O)NCCN2CCCCC2)O[C@@H]1CO	/	/	/	-1.0	7.8*	-14.3
Cc1nc(Nc2ccccc2)c2oc3ccc(Cl)cc3c2n1	16.1*	-11.2	0.7	45.9	1.1	0.5
CC1(C)CC(=O)C=C(c2ccc(-c3ccc(OC(F)(F)F)cc3)cc2)C1=O	/	-3.7	14.0	56.4*	1.1	1.0
SMILES	NR3A LBD binder	Vif imaging	NadD block	esBAF inh	SMARCA2 act	SKN-1 block
O=C(NC1=NCCS1)c1sc2cc(F)ccc2c1Cl	2.2	2.4	1.8	/	6.0	8.8
Cc1ccccc1NC(=O)CN1C(=O)S/C(=C\c2ccc(-c3cc(C(=O)O)ccc3C)o2)C1=O	-12.8	-8.0	40.6*	/	-0.4	2.5
C[C@H]1CN([C@@H](C)CO)C(=O)Cc2cc(NS(=O)(=O)c3ccccc3)ccc2O[C@H]1CN(C)C(=O)Nc1ccc2c(c1)OCO2	/	/	/	7.4	/	/
CCCCCCCCCCC[N+](C)(C)CC/C=C1/c2ccccc2Sc2ccc(Cl)cc21	-410.9	-2.7	15.9	-40.6	/	7.3
Cn1c(=O)c2c(nc(SCCN3CCOCC3)n2Cc2ccc(F)cc2)n(C)c1=O	0.8	0.5	0.5	56.4*	6.0	-0.2
C[C@@H](NC(=O)C[C@H]1C=C[C@H](NC(=O)CN2CCOCC2)[C@H](CO)O1)c1ccccc1	/	/	/	-8.1	/	/
COC(=O)C1=C(C)N(Cc2ccco2)C(=O)/C1=C\c1ccc([N+](=O)[O-])cc1	-3.5	-4.3	1.5	-0.6	-1.1	1.9
COC(=O)c1cc2occc2n1CC(=O)Nc1ccc(OC)c(OC)c1	-4.2	13.9	-6.4	-6.1	-0.2	2.2
COCC(=O)Nc1ccc2c(c1)C(=O)N(C)[C@@H]1CC[C@H](CC(=O)NCC3CCCCC3)O[C@@H]1CO2	/	/	/	1.0	/	/
C[C@H]1CN([C@@H](C)CO)C(=O)c2cc(NS(=O)(=O)c3ccccc3)ccc2O[C@@H]1CN(C)S(=O)(=O)c1cccs1	/	/	/	1.5	/	/
Cc1ccc(S(=O)(=O)Nc2cccc3c2O[C@H](CN(C)C(=O)Nc2ccc4c(c2)OCO4)[C@@H](C)CN([C@@H](C)CO)C3=O)cc1	/	/	/	30.2	/	/
COc1ccc(S(=O)(=O)N(C)C[C@H]2Oc3ccc(NS(=O)(=O)c4cn(C)cn4)cc3CC(=O)N([C@H](C)CO)C[C@H]2C)cc1	/	/	/	-0.1	/	/
C[C@@H]1CN([C@H](C)CO)C(=O)c2cc(NS(=O)(=O)c3ccccc3)ccc2O[C@H]1CN(C)S(=O)(=O)c1ccccc1	/	/	/	1.5	/	/
CC(=O)c1ccc(Oc2ccc(C(C)=O)cc2)cc1	-2.3	/	-1.3	42.0*	2.4	-4.9
Oc1cccc(-c2nc3ccccc3s2)c1	-2.2	0.1	0.5	-25.2	5.1	6.8
O=C(N/N=C/c1c[nH]c2ccccc12)c1ccc([N+](=O)[O-])cc1Cl	3.5	10.5	-5.2	7.5	/	-11.2
O=C(C[C@H]1C[C@H]2c3cc(NC(=O)C4CCC4)ccc3O[C@H]2[C@@H](CO)O1)NC1CCCCC1	/	/	/	-3.1	/	/
CCc1sc(C(=O)Nc2ccc3c(c2)OCCO3)cc1Br	/	-5.9	-12.6	51.2*	6.8	12.5
C[C@@H]1CN([C@@H](C)CO)C(=O)Cc2cc(NC(=O)Nc3ccc(C(F)(F)F)cc3)ccc2O[C@@H]1CN(C)S(=O)(=O)c1ccc(Cl)cc1	14.0*	8.0	15.5	1.0	-0.4	-2.1
